Assay outcomes from PubChem BioAssay.
C diff growth: inhibitors of Clostridium difficile growth. actives 0.25% (n = 86,000). AID 1259249. growth activity, negative = inhibition, % at 16 µg/mL (by protocol). Clostridium difficile clinical isolate growth, OD600, 24 h; hits give low values;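 active = mean growth activity at or below -80% and every replicate also at or below -80%; inconclusive = mean at or below -80% but some replicate above -80%; inactive = mean growth activity above -80%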;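 note: 0% = DMSO wells and -100% = levofloxacin 16 µg/mL wells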
T cruzi growth-1: inhibitors of T. cruzi proliferation | T. cruzi beta-gal in NIH3T3, GalScreen luminescence, 90 h | inhibition, % at 8.34 µM | actives 5.9% (n = 77,000) | AID 624255;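 active = mean inhibition above about 93%, with at least 55% of replicates each passing it, limit read from the data, passing the limit was not always enough; inconclusive = only one of those two conditions holds; inactive = neither condition holds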
T cruzi growth-2: blocks T. cruzi growth in NIH3T3 host cells; shares compounds with T cruzi growth-1; T. cruzi beta-gal in NIH3T3, GalScreen luminescence, 90 h; inhibition, % at 8.35 µM; actives 72% (n = 5,600); AID 651739;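 active = mean replicate inhibition above about 95% and at least 55% of replicates individually reaching it, limit read from the data; inconclusive = only one of the two criteria is met; inactive = neither criterion is met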
T cruzi growth-3: inhibitors of T. cruzi proliferation; shares compounds with T cruzi growth-1; T. cruzi beta-gal in NIH3T3, GalScreen luminescence, 90 h; inhibition, % at 2.09 µM; actives 21% (n = 5,600); AID 651740;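 active = mean inhibition above about 95%, with at least 55% of replicates also reaching it, limit read from the data; inconclusive = meets just one of the two conditions; inactive = meets neither condition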;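 note: plate controls were neutral control median for no effect and positive control median for full effect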
3T3 cytotox: NIH/3T3 (mouse) viability loss | shares compounds with T cruzi growth-1 | NIH/3T3 viability, CellTiter-Glo ATP luminescence, 90 h | cytotoxicity (signal decrease), % at 8.35 µM | actives 14% (n = 5,600) | AID 651742;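 active = mean signal decrease across replicates above about 35% based on untreated-well scatter, with enough replicates individually passing, limit read from the data; inconclusive = no rule stated though some were filed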;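 note: 0% = median of neutral control wells and 100% = median of positive control wells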
3T3 cytotox 2: NIH/3T3 (mouse) viability loss; actives 56% (n = 5,600); NIH/3T3 viability, CellTiter-Glo ATP luminescence, 90 h; shares compounds with T cruzi growth-1; inhibition, % at 24.9 µM;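 active = mean loss of cell viability signal at or above a set limit, and enough replicates individually reaching it; inconclusive = meets only the mean limit or only the replicate share; inactive = meets neither condition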;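 note: 0% = median of neutral control wells and 100% = median of positive control wells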
* hit, by the source's call; ? = inconclusive; . = no result shown. The entries come from a sample that favours hits as a whole.

SMILES | C diff growth | T cruzi growth-1 | T cruzi growth-2 | T cruzi growth-3 | 3T3 cytotox | 3T3 cytotox 2
CO[C@@H]1CN(C)C(=O)c2ccc(NS(=O)(=O)c3ccccc3)cc2OC[C@H](C)N(C)C[C@H]1C | 0 | 4 | . | . | . | .
C[C@@H]1CN([C@@H](C)CO)C(=O)c2cc(C#CC3CCCCC3)cnc2O[C@@H]1CN(C)S(=O)(=O)c1cccc(F)c1 | -6 | . | . | . | . | .
CC(=O)NC[C@@H]1[C@@H](c2ccc(-c3ccccc3)cc2)[C@@H](CO)N1C(=O)C1CCC1 | -11 | 52 | . | . | . | .
C[C@H](CO)N1C[C@H](C)[C@@H](CN(C)S(=O)(=O)c2ccccc2F)Oc2cc(-c3ccncc3)ccc2S1(=O)=O | 4 | . | . | . | . | .
Cc1cccc(S(=O)(=O)N2CCCCN3[C@H](CO)[C@@H](c4ccc(C#C[C@H](C)O)cc4)[C@@H]3C2)c1 | 2 | 80 | . | . | . | .
O=C(Nc1ccccc1)N1CCCCN2[C@@H](CO)[C@@H](c3ccc(-c4ccncc4)cc3)[C@@H]2C1 | 0 | ? | 91 | 69 | 9 | 19
CN1c2ccc(-c3ccc(F)cc3)cc2[C@@H]2[C@@H](CCN2C(=O)Cc2ccccn2)[C@H]1CO | -10 | 10 | . | . | . | .
C[C@@H]1CN([C@@H](C)CO)S(=O)(=O)c2ccc(-c3ccncc3)cc2O[C@@H]1CN(C)Cc1cccnc1 | 2 | 68 | . | . | . | .
CCNC(=O)C[C@@H]1CC[C@@H]2[C@H](COc3ccc(NC(=O)Cc4ccccc4)cc3C(=O)N2C)O1 | 2 | 11 | . | . | . | .
O=C(C[C@@H]1CC[C@H]2[C@@H](COC[C@@H](O)CN2CCC(F)(F)F)O1)N1CCC(Cc2ccccc2)CC1 | 0 | 59 | . | . | . | .
C[C@@H]1CN([C@H](C)CO)C(=O)c2cc(NS(=O)(=O)c3ccccc3)ccc2O[C@@H](C)CCCCO[C@H]1CN(C)C(=O)Nc1ccc2c(c1)OCO2 | -1 | 0 | . | . | . | .
C[C@@H]1CCCCO[C@H](CN(C)C(=O)NC2CCCCC2)[C@@H](C)CN([C@@H](C)CO)C(=O)c2cc(NS(=O)(=O)c3ccccc3)ccc2O1 | -9 | 94 | . | . | . | .
C[C@@H]1CN([C@@H](C)CO)C(=O)Cc2cc(NC(=O)C3CC3)ccc2O[C@H]1CN(C)Cc1ccc(-c2ccccc2)cc1 | 5 | 114* | 102* | 85 | 11 | 103*
CCC(=O)N1CC[C@H]2[C@@H]1c1cc(-c3ccc(F)cc3)ccc1N(C)[C@H]2CO | 2 | ? | 108* | 71 | -8 | 21
Cc1noc(C)c1NC(=O)Nc1ccc2c(c1)C(=O)N([C@@H](C)CO)C[C@@H](C)[C@@H](CN(C)Cc1ccc3c(c1)OCO3)OCCCC[C@H](C)O2 | 3 | -19 | . | . | . | .
COc1ccc(S(=O)(=O)N[C@@H]2CC[C@@H](CCn3cc(C(C)C)nn3)O[C@@H]2CO)cc1 | . | -10 | . | . | . | .
COc1ccc(S(=O)(=O)N(C)C[C@H]2Oc3cc(C#CC4CCCCC4)ccc3S(=O)(=O)N([C@@H](C)CO)C[C@@H]2C)cc1 | . | 57 | . | . | . | .
C[C@@H]1CN([C@H](C)CO)C(=O)c2cc(-c3ccccc3F)cnc2O[C@H]1CN(C)C(=O)C1CC1 | . | 7 | . | . | . | .
CN(C)CC#Cc1ccc([C@@H]2[C@H]3CN(C(=O)Nc4cc(F)ccc4F)CCCCN3[C@H]2CO)cc1 | 6 | 117* | 43 | -30 | ? | 103*
N#C[C@@H]1[C@H](c2ccc(C#CCC3CCCC3)cc2)[C@@H](CO)N1C(=O)CN1CCOCC1 | -4 | 101* | 106* | 69 | -7 | 82*
C[C@@H]1CCCCO[C@@H](CN(C)S(=O)(=O)c2ccc(F)cc2)[C@@H](C)CN([C@@H](C)CO)C(=O)c2cc(NS(=O)(=O)c3ccccc3)ccc2O1 | 10 | 51 | . | . | . | .
CCCC#Cc1ccc([C@@H]2[C@@H](CO)N3CCCCN(S(C)(=O)=O)C[C@H]23)cc1 | -1 | 11 | . | . | . | .
C[C@H](CO)N1C[C@H](C)[C@H](CN(C)C(=O)NC2CCCCC2)Oc2cc(/C=C/c3ccccc3)ccc2S1(=O)=O | 8 | . | . | . | . | .
OC[C@H]1[C@@H](c2ccc(C#CC3(O)CCCC3)cc2)[C@H]2CN(Cc3cccnc3)CCCCN21 | 0 | 103* | 49 | -43 | 2 | 4
CC(C)(C)[S@](=O)N1Cc2cc(C(=O)N3CCCCC3)nc(-c3cccc(-c4ccc(C#N)cc4)c3)c2[C@@H]1CCO | . | 101* | 107* | 75 | 14 | 18
SMILES | C diff growth | T cruzi growth-1 | T cruzi growth-2 | T cruzi growth-3 | 3T3 cytotox | 3T3 cytotox 2
CNC(=O)C[C@H]1CC[C@H]2[C@H](COc3ccc(NC(=O)Nc4cccc(F)c4)cc3C(=O)N2C)O1 | 2 | 30 | . | . | . | .
Cc1noc(C)c1S(=O)(=O)Nc1ccc2c(c1)C(=O)N([C@@H](C)CO)C[C@@H](C)[C@H](CN(C)Cc1ccc(C(F)(F)F)cc1)OCCCC[C@@H](C)O2 | . | 108* | 103* | 116* | -51 | 105*
C[C@@H]1CCCCO[C@@H](CN(C)S(=O)(=O)c2ccc(F)cc2)[C@@H](C)CN([C@@H](C)CO)C(=O)c2cc(NS(C)(=O)=O)ccc2O1 | -3 | 39 | . | . | . | .
C[C@H](CO)N1C[C@H](C)[C@H](CN(C)S(=O)(=O)c2ccc(F)cc2)OCCCC[C@H](C)Oc2ccc(NC(=O)CCC(F)(F)F)cc2C1=O | -3 | 43 | . | . | . | .
COc1ccc(NC(=O)Nc2ccc3c(c2)C(=O)N([C@@H](C)CO)C[C@@H](C)[C@@H](CN(C)S(=O)(=O)c2ccc(Cl)cc2)OCCCC[C@@H](C)O3)cc1 | -6 | 121* | 105* | 47 | 4 | -5
OC[C@@H]1Nc2ccc(C#Cc3ccc(F)cc3)cc2[C@H]2NCC[C@@H]12 | 48 | . | . | . | . | .
COc1ccc(NC(=O)Nc2cccc3c2O[C@H](CN(C)CC2CC2)[C@@H](C)CN([C@@H](C)CO)C3=O)cc1 | -2 | 5 | . | . | . | .
N#C[C@@H]1[C@@H](c2ccc(C#Cc3cccc(F)c3)cc2)[C@H](CO)N1C(=O)C1CC1 | 3 | 93 | . | . | . | .
C[C@H](CO)N1C[C@H](C)[C@@H](CN(C)C(=O)Nc2ccc(C(F)(F)F)cc2)OCCCC[C@H](C)Oc2ccc(NC(=O)Nc3ccc(C(F)(F)F)cc3)cc2C1=O | 1 | 112* | 112* | 109* | -8 | 1
C[C@@H]1CCCCO[C@H](CN(C)C(=O)NC2CCCCC2)[C@H](C)CN([C@@H](C)CO)C(=O)c2cc(NC(=O)Nc3cccc4ccccc34)ccc2O1 | -12 | 108* | 106* | 77 | -28 | -2
N#C[C@H]1[C@H](c2ccc(C3=CCCCC3)cc2)[C@H](CO)N1C(=O)NC1CCCCC1 | -25 | 101* | 97* | 101* | 10 | 69*
C[C@H]1CN([C@@H](C)CO)S(=O)(=O)c2ccc(C#Cc3ccccn3)cc2O[C@@H]1CN(C)Cc1ccccc1 | -12 | 75 | . | . | . | .
O=C(Nc1ccccc1F)N1CCCCN2[C@H](CO)[C@@H](c3ccc(C#Cc4cccnc4)cc3)[C@@H]2C1 | 30 | 99* | 108* | 90 | 21 | 55*
COc1ccc(NC(=O)N[C@H]2CC[C@H](CCn3cc(-c4ccccc4)nn3)O[C@@H]2CO)cc1 | 4 | -21 | . | . | . | .
